Results taken from the supplement of paper PMC12282887.
± gives the standard deviation of the averaged measurements.

How the values were obtained:
Test in all cases: promoter activity interaction Z-score (Lux/OD deviation from empty-vector control); higher = stronger promoter induction by the compound
[1] = tested on: E. coli BW25113 acrABp lux reporter
How it was run: (§1)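 Low-copy luxCDABE promoter reporters were carried by E. coli BW25113, either wild type or lacking one of three genes, grown in 40 µl LB Lennox in 384-well plates at 37°C. Each compound was run at four 1:2 dilutions in biological duplicates, with OD600 and luminescence read every 30 min for 12 h. Integration used 0–8 h for wild type and 1–9 h for deletion strains, and wells under 10% of the median growth value were removed. Luminescence normalised to growth was fitted against a control, and the Z-transformed residual is the score.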

[2] = tested on: E. coli BW25113 micFp lux reporter
How it was run: as §1

[3] = tested on: E. coli BW25113 ompFp lux reporter
How it was run: as §1

[4] = tested on: E. coli BW25113 robp lux reporter
How it was run: as §1

[5] = tested on: E. coli BW25113 soxSp lux reporter
How it was run: as §1

[6] = tested on: E. coli BW25113 tolCp lux reporter
How it was run: as §1

[7] = 0.063 µg/ml, genetic background: wild type
[8] = 0.063 µg/ml, genetic background: ΔmarA
[9] = 0.063 µg/ml, genetic background: Δrob
[10] = 0.063 µg/ml, genetic background: ΔsoxS
[11] = 0.13 µg/ml, genetic background: wild type
[12] = 0.13 µg/ml, genetic background: ΔmarA
[13] = 0.13 µg/ml, genetic background: Δrob
[14] = 0.13 µg/ml, genetic background: ΔsoxS
[15] = 0.25 µg/ml, genetic background: wild type
[16] = 0.25 µg/ml, genetic background: ΔmarA
[17] = 0.25 µg/ml, genetic background: Δrob
[18] = 0.25 µg/ml, genetic background: ΔsoxS
[19] = 0.5 µg/ml, genetic background: wild type
[20] = 0.5 µg/ml, genetic background: ΔmarA
[21] = 0.5 µg/ml, genetic background: Δrob
[22] = 0.5 µg/ml, genetic background: ΔsoxS

`CO[C@@]12[C@H](COC(N)=O)C3=C(C(=O)C(C)=C(N)C3=O)N1C[C@@H]1N[C@@H]12` [Mitomycin C] was tested, and the “promoter activity interaction Z-score” value [1, 7] was 0.203 ± 0.26, the “promoter activity interaction Z-score” value [1, 8] was -0.582 ± 1.1 and the “promoter activity interaction Z-score” value [1, 9] was 0.184 ± 0.69. The “promoter activity interaction Z-score” value [1, 10] was 0.15 ± 0.32, the “promoter activity interaction Z-score” value [1, 11] was -0.161 ± 0.0059 and the “promoter activity interaction Z-score” value [1, 12] was 1.65 ± 0.15. For the same molecule, the “promoter activity interaction Z-score” value [1, 13] was 0.0466 ± 0.51, the “promoter activity interaction Z-score” value [1, 14] was 0.106 ± 0.043 and the “promoter activity interaction Z-score” value [1, 15] was 0.269 ± 0.076. For the same molecule, the “promoter activity interaction Z-score” value [1, 16] was 0.437 ± 0.76, the “promoter activity interaction Z-score” value [1, 17] was -0.105 ± 0.42 and the “promoter activity interaction Z-score” value [1, 18] was -0.0948 ± 0.4. The “promoter activity interaction Z-score” value [1, 19] was 0.332 ± 0.099, the “promoter activity interaction Z-score” value [1, 20] was 1.08 ± 0.83 and the “promoter activity interaction Z-score” value [1, 21] was -0.0462 ± 0.55. The “promoter activity interaction Z-score” value [1, 22] was 0.117 ± 0.79, the “promoter activity interaction Z-score” value [2, 7] was 0.161 ± 0.24 and the “promoter activity interaction Z-score” value [2, 8] was 0.0738 ± 0.13. The “promoter activity interaction Z-score” value [2, 9] was -0.0403 ± 0.002, the “promoter activity interaction Z-score” value [2, 10] was 0.173 ± 0.094 and the “promoter activity interaction Z-score” value [2, 11] was -0.0611 ± 0.13. For the same molecule, the “promoter activity interaction Z-score” value [2, 12] was 0.273 ± 0.08, the “promoter activity interaction Z-score” value [2, 13] was 0.135 ± 0.19 and the “promoter activity interaction Z-score” value [2, 14] was 0.423 ± 0.057. For the same molecule, the “promoter activity interaction Z-score” value [2, 15] was 0.189 ± 0.054, the “promoter activity interaction Z-score” value [2, 16] was 0.0506 ± 0.14 and the “promoter activity interaction Z-score” value [2, 17] was -0.0293 ± 0.023. For the same molecule, the “promoter activity interaction Z-score” value [2, 18] was -0.0557 ± 0.14, the “promoter activity interaction Z-score” value [2, 19] was -0.299 ± 0.0083 and the “promoter activity interaction Z-score” value [2, 20] was -0.029 ± 0.23. The “promoter activity interaction Z-score” value [2, 21] was 0.266 ± 0.055, the “promoter activity interaction Z-score” value [2, 22] was 0.362 ± 0.13 and the “promoter activity interaction Z-score” value [3, 7] was 0.468 ± 0.27. The “promoter activity interaction Z-score” value [3, 8] was -0.243 ± 0.38, the “promoter activity interaction Z-score” value [3, 9] was 0.492 ± 0.67 and the “promoter activity interaction Z-score” value [3, 10] was 0.619 ± 0.42. The “promoter activity interaction Z-score” value [3, 11] was 0.0398 ± 0.41, the “promoter activity interaction Z-score” value [3, 12] was 1.58 ± 1 and the “promoter activity interaction Z-score” value [3, 13] was 0.963 ± 0.14. For the same molecule, the “promoter activity interaction Z-score” value [3, 14] was 0.857 ± 0.077, the “promoter activity interaction Z-score” value [3, 15] was 0.439 ± 0.22 and the “promoter activity interaction Z-score” value [3, 16] was -0.0015 ± 0.17. The “promoter activity interaction Z-score” value [3, 17] was 1 ± 0.15, the “promoter activity interaction Z-score” value [3, 18] was -0.0721 ± 0.25 and the “promoter activity interaction Z-score” value [3, 19] was 0.63 ± 0.16. The “promoter activity interaction Z-score” value [3, 20] was 1.34 ± 1.3, the “promoter activity interaction Z-score” value [3, 21] was 1.2 ± 0.71 and the “promoter activity interaction Z-score” value [3, 22] was 0.778 ± 0.46. For the same molecule, the “promoter activity interaction Z-score” value [4, 7] was 0.242 ± 0.52, the “promoter activity interaction Z-score” value [4, 8] was -0.678 ± 0.028 and the “promoter activity interaction Z-score” value [4, 9] was 0.808 ± 0.56. For the same molecule, the “promoter activity interaction Z-score” value [4, 10] was -0.138 ± 0.57, the “promoter activity interaction Z-score” value [4, 11] was 0.512 ± 0.4 and the “promoter activity interaction Z-score” value [4, 12] was 2.91 ± 0.44. For the same molecule, the “promoter activity interaction Z-score” value [4, 13] was 0.0783 ± 0.46, the “promoter activity interaction Z-score” value [4, 14] was 0.758 ± 1.5 and the “promoter activity interaction Z-score” value [4, 15] was 1.16 ± 0.6. The “promoter activity interaction Z-score” value [4, 16] was 0.136 ± 0.099, the “promoter activity interaction Z-score” value [4, 17] was 0.453 ± 0.084 and the “promoter activity interaction Z-score” value [4, 18] was -0.883 ± 0.36. The “promoter activity interaction Z-score” value [4, 19] was 1.05 ± 0.1, the “promoter activity interaction Z-score” value [4, 20] was 0.91 ± 0.79 and the “promoter activity interaction Z-score” value [4, 21] was 0.226 ± 0.38. For the same molecule, the “promoter activity interaction Z-score” value [4, 22] was -0.0862 ± 0.5, the “promoter activity interaction Z-score” value [5, 7] was 0.078 ± 0.11 and the “promoter activity interaction Z-score” value [5, 8] was -0.129 ± 0.16. For the same molecule, the “promoter activity interaction Z-score” value [5, 9] was -0.043 ± 0.0072, the “promoter activity interaction Z-score” value [5, 10] was 0.00107 ± 0.095 and the “promoter activity interaction Z-score” value [5, 11] was -0.0775 ± 0.16. For the same molecule, the “promoter activity interaction Z-score” value [5, 12] was -0.0258 ± 0.096, the “promoter activity interaction Z-score” value [5, 13] was -0.0896 ± 0.043 and the “promoter activity interaction Z-score” value [5, 14] was -0.0792 ± 0.22. The “promoter activity interaction Z-score” value [5, 15] was 0.185 ± 0.009, the “promoter activity interaction Z-score” value [5, 16] was -0.158 ± 0.067 and the “promoter activity interaction Z-score” value [5, 17] was 0.12 ± 0.092. For the same molecule, the “promoter activity interaction Z-score” value [5, 18] was -0.0761 ± 0.073, the “promoter activity interaction Z-score” value [5, 19] was 0.163 ± 0.12 and the “promoter activity interaction Z-score” value [5, 20] was -0.1 ± 0.14. For the same molecule, the “promoter activity interaction Z-score” value [5, 21] was -0.0272 ± 0.011, the “promoter activity interaction Z-score” value [5, 22] was 0.103 ± 0.21 and the “promoter activity interaction Z-score” value [6, 7] was 0.274 ± 0.61. The “promoter activity interaction Z-score” value [6, 8] was -0.71 ± 0.23, the “promoter activity interaction Z-score” value [6, 9] was -0.666 ± 0.03 and the “promoter activity interaction Z-score” value [6, 10] was 0.252 ± 0.77. The “promoter activity interaction Z-score” value [6, 11] was 0.0384 ± 0.54, the “promoter activity interaction Z-score” value [6, 12] was 0.367 ± 0.36 and the “promoter activity interaction Z-score” value [6, 13] was 0.81 ± 0.56. The “promoter activity interaction Z-score” value [6, 14] was 0.264 ± 0.25, the “promoter activity interaction Z-score” value [6, 15] was 0.00312 ± 0.045 and the “promoter activity interaction Z-score” value [6, 16] was -0.556 ± 0.81. For the same molecule, the “promoter activity interaction Z-score” value [6, 17] was 0.121 ± 0.86, the “promoter activity interaction Z-score” value [6, 18] was 1.27 ± 0.93 and the “promoter activity interaction Z-score” value [6, 19] was 0.54 ± 0.56. The “promoter activity interaction Z-score” value [6, 20] was -0.295 ± 0.4, the “promoter activity interaction Z-score” value [6, 21] was 0.224 ± 0.11 and the “promoter activity interaction Z-score” value [6, 22] was 1.46 ± 0.25.
